# Results reported in PubChem BioAssay AID435019 (Southern Research Specialized Biocontainment Screening …, 2010).
# Hit rate of the full screen: of about 2,300 compounds, about 1,200 (52%) were called active. The rule behind the calls is not given here. So high a share suggests a set chosen from earlier hits. This is one part of the list. Measured potencies and affinities stand elsewhere.
# Assay: mammalian cell cytotoxicity, dose response, cytotoxicity control for M. tuberculosis inhibitor project (AID 435019);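 note: 0% = background wells and 100% = vehicle-treated cells; lower values mean fewer viable cells so more cytotoxicity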
# Conditions: cytotoxicity counter-screen; series mostly up to 40 µM; viability: at the top concentration
row,Compound,viability
1,Cc1noc(C)c1COc1ccc(C(=O)OCC(=O)NC23CC4CC(CC(C4)C2)C3)cc1,92% (inactive)
2,O=Cc1ccc(-c2ccc(Cl)cc2Cl)[nH]1,89.3% (inactive)
3,O=C(N[C@H]1CCC(=O)N(CCSc2ccc(Br)cc2)CC1)OCc1ccccc1,81.7% (inactive)
4,CN(C(=O)COC(=O)c1sc2ccccc2c1Cl)C1CCCCC1,102% (inactive)
5,N#CCCN(C(=O)COC(=O)CCc1c[nH]c2ccccc12)c1ccc(F)cc1,98.1% (inactive)
6,COc1ccc(OC)c(C(=O)NC(CC(N)=O)c2ccc(NCc3ccc(F)c(F)c3)c([N+](=O)[O-])c2)c1 (centres undefined),91.3% (inactive)
7,O=[N+]([O-])c1cn(-c2nc(-c3ccco3)cc(C(F)(F)F)n2)cn1,92.9% (inactive)
8,CC(C)(O)C#Cc1ccc(C(=O)Nc2ccc3c(c2)OCO3)s1,98.5% (inactive)
9,CC1(C)OC(=O)C(=Cc2ccc[nH]2)C(=O)O1,93.5% (inactive)
10,Cc1ccccc1Cn1cc(NC(=O)c2noc(C(C)C)c2[N+](=O)[O-])cn1,99.4% (inactive)
11,Cc1ccc(C2=NCCn3c2c2ccccc2[n+]3[O-])cc1,95.3% (inactive)
12,O=S(=O)(c1ccc(Oc2ccc3oc4ccccc4c3c2)nc1)N1CCCC1,90.8% (inactive)
13,O=c1[nH][nH]c(-c2ccccc2O)c1C(C[N+](=O)[O-])c1cccc(Cl)c1 (centres undefined),94.3% (inactive)
14,Cc1ccc(NCCC(=O)c2ccc(Br)cc2)cc1,93.9% (inactive)
15,Cc1ccc(C(=O)n2c(N)nc3ccccc32)cc1,87% (inactive)
16,COc1ccc(N/C=C/c2nc(SC)nnc2C)cc1,92.8% (inactive)
17,O=C(c1cc([N+](=O)[O-])ccc1N1CCOCC1)N1CCN(S(=O)(=O)c2cc(Cl)ccc2Cl)CC1,88.9% (inactive)
18,COc1ccc(N2CCN(C(=O)c3cc4c(C)nc5ccccc5c4o3)CC2)cc1,88.9% (inactive)
19,CN(CC(=O)Nc1ccc(OC(F)(F)F)cc1)C(=O)/C=C/c1cc2c(cc1[N+](=O)[O-])OCO2,85.5% (inactive)
20,CC(=O)c1ccc(NC(=O)c2cc(CC(C)C)on2)cc1,96.5% (inactive)
21,CCOC(=O)CSc1nc(N)c(C(=O)Nc2ccc(N(C)C)cc2)s1,94.7% (inactive)
22,CCOc1ccc(NC(=O)N(C2CCCCC2)C(C)c2ccncc2)cc1 (centres undefined),92.1% (inactive)

row,Compound,viability
1,CCCc1ccc(OCc2ccccc2)c2c(=O)cc(C(=O)OCC)oc12,99.7% (inactive)
2,O=C(Nc1cccnc1Cl)c1cc(-c2ccco2)on1,98.9% (inactive)
3,Cc1cc(C)n(-c2ccc(C(=O)Oc3ccc4c(c3)OCO4)cc2)n1,101% (inactive)
4,COc1ccc(-c2nsc3c(N4CCCCC4C)ncnc23)cc1 (centres undefined),88.7% (inactive)
5,Cc1ccc(N/C=C2\C(=O)C3(C)CCC2C3(C)C)cc1C (centres undefined),99.7% (inactive)
6,O=C(CCC(=O)OCc1ccc(C(=O)Oc2ccc(Cl)cc2)cc1)Nc1ccccc1,86.8% (inactive)
7,COc1ccccc1OC(=O)c1ccc(S(=O)(=O)N(C)C)cc1,98.2% (inactive)
8,CSc1ccc(CNC(=O)c2ccc(NC(=O)C3=CSCCO3)cc2)cc1,87.8% (inactive)
9,CCC1(c2ccccc2)NC(=O)N(CC(=O)Nc2ccc(S(=O)(=O)NC3=NCCCCC3)cc2)C1=O (centres undefined),104% (inactive)
10,CC(=O)/C(=N\Nc1ccc(C)cc1)N1CCOCC1,86.2% (inactive)
11,O=[N+]([O-])c1ccc(CN2CCN(c3ccc(Cl)cc3)CC2)o1,100% (inactive)
12,C[N+](C)(CCCCCC[N+](C)(C)CCCN1C(=O)c2cccc3cccc(c23)C1=O)CCCN1C(=O)c2cccc3cccc(c23)C1=O,96.7% (inactive)
13,CCOC(=O)C1CCN(CC(O)COc2ccc(C(C)(C)CC)cc2)CC1 (centres undefined),89.2% (inactive)
14,O=C(c1ccccc1)c1nn(-c2ccc(Cl)cc2)cc1C(=O)c1cc2ccccc2oc1=O,82.4% (inactive)
15,COc1c[nH]n(C2CCCCC2)c(=O)c1=O,81.8% (inactive)
16,CCOc1ncccc1C(=O)OCC(=O)N1CCc2ccccc21,99.6% (inactive)
17,CS(=O)(=O)c1ccc([C@@H](O)[C@@H](CF)NC(=O)C(Cl)Cl)cc1,81.2% (inactive)
18,O=C(O)Cc1c[nH]c2ccc(O)cc12,97.3% (inactive)
19,Cc1ccc(-c2cn3cccnc3n2)cc1NC(=O)c1ccc(Br)o1,96.1% (inactive)
20,O=C(CSC1=NC(=O)C(c2ccccc2)C(=O)N1)Nc1ccccc1Cl (centres undefined),101% (inactive)
21,CCOC(=O)CSc1ccc(C(=O)Nc2ccc(OC)cc2)cn1,90.3% (inactive)
22,O=C(Nc1nc2nc(-c3ccccc3)cc(=O)n2[nH]1)c1ccccc1,93.5% (inactive)

row,Compound,viability
1,O=C1N=C(N2CCC(Cc3ccccc3)CC2)S/C1=C/c1cn[nH]c1-c1ccccc1,91% (inactive)
2,C=CCSc1n[nH]c(-c2ccc(OCCCC)cc2)n1,84.6% (inactive)
3,CCOC(=O)c1c(C)[nH]c(N=Nc2ccc(OC)cc2)c1C,86.4% (inactive)
4,Cc1ccc2nc(SCC(=O)Nc3ccc4c(c3)CCC4)[nH]c2c1,88.9% (inactive)
5,O=C(CSCc1ccc([N+](=O)[O-])cc1)N/N=C/c1ccncc1,95.2% (inactive)
6,CCOC(=O)COc1ccc(S(=O)(=O)NCCC2=CCCCC2)cc1,94.7% (inactive)
7,O=c1oc2ccccc2c2c1nc(C(F)(F)F)n2-c1ccccc1,97.6% (inactive)
8,CCOC(=O)c1cn[nH]c1N,98.8% (inactive)
9,CCCCc1ccc(NC(=S)N2CCN(c3ncccn3)CC2)cc1,101% (inactive)
10,CC/C(C)=N/NC(=S)NCc1ccco1,86.3% (inactive)
11,CC(C)OC(=O)c1ccc(COC(=O)c2cnccn2)cc1,91.4% (inactive)
12,CC(=O)/C(=C\Nc1ccc(OCc2ccccc2)cc1)c1ccccc1,87% (inactive)
13,C/C(=N/NC(=O)c1ccccn1)c1c[nH]c2ccccc12,99.1% (inactive)
14,CCCCCCC(=O)N/N=C/c1ccc(Br)cc1,101% (inactive)
15,O=C(OCC(=O)N1CCC(c2ccccc2)=N1)c1ccc(Cl)s1,88% (inactive)
16,Cc1ccc(C(=O)O/N=C(\N)c2ccc(Br)cc2)cc1C,92.7% (inactive)
17,COC(=O)c1ccc(COC(=O)CCc2nc(-c3ccccc3)c(-c3ccccc3)o2)cc1,92.4% (inactive)
18,Cc1cc(=O)oc2cc(OC(=O)C3CCN(C(=O)c4ccc(F)cc4)CC3)ccc12,93% (inactive)
19,Cc1ccc(C(=O)N2N=C(CC(C)C)CC2(O)C(F)(F)F)o1 (centres undefined),97.2% (inactive)
20,Nc1ccc2c(c1)Cc1ccccc1-2,89.1% (inactive)
21,CCCC(=O)Nc1sc2c(c1C#N)CCCCC2,88.5% (inactive)
22,CCOC(=O)CSc1nnc(-c2c[nH]c3ccccc23)o1,96.3% (inactive)

row,Compound,viability
1,CCOC(=O)Cn1c(C)c(Br)c(=O)c2cccc(C)c21,103% (inactive)
2,Cc1ccc(/C=C2\SC(N3CCCC3)=NC2=O)cc1,86.4% (inactive)
3,CN(C)C/C=C/C(=O)Nc1cccc(-c2c[nH]c3ncnc(Oc4ccc(NC(=O)CC(=O)Nc5ccc(F)cc5)cc4F)c23)c1,88.1% (inactive)
4,CSc1nsc(SCC(=O)N2CCCCC2)n1,99.7% (inactive)
5,NNC(=S)NCc1ccc2c(c1)OCO2,99% (inactive)
6,Cc1cc(NC(=O)c2noc3c2CCCC3)nn1Cc1ccc(Cl)cc1,84.7% (inactive)
7,CCOc1ccc(/C=N/OCC(=O)Nc2cc(C)on2)cc1,96.8% (inactive)
8,COCCCN=C1NN=C(c2cc(C)n(Cc3ccco3)c2C)CS1,33.4% (inactive)
9,Cc1ccc(C2=NN(C)c3nc4ccccc4n3C2)cc1,84.9% (inactive)
10,COc1ccc(OC)c(CN2CCN(C(=O)CNC(=O)c3ccc(C(C)(C)C)cc3)CC2)c1,97% (inactive)
11,Cc1cc(NC(=O)CCN2C(=O)C3C4C=CC(C4)C3C2=O)ccc1Br (centres undefined),97.6% (inactive)
12,COc1ccc(-c2c(C#Cc3ccsc3)c3ccccc3n2C)cc1,89.6% (inactive)
13,CCOC(=O)c1ccc(NC(=O)C(C)Sc2nc(O)c(-c3ccccc3)c(=O)[nH]2)cc1 (centres undefined),88.8% (inactive)
14,O=C(Nc1ccc(C2=NCCN2)cc1)c1ccc(Cl)c(C(=O)Nc2ccc(C3=NCCN3)cc2)c1,97.4% (inactive)
15,CC(=O)c1sc(NC(=O)c2cc(=O)c3ccccc3o2)nc1C,84.2% (inactive)
16,C=CCc1cccc(CNc2cnc3ccccc3c2)c1O,88.8% (inactive)
17,Cc1cc(-c2cc(-c3ccccc3)on2)nc(NC2CCCC2)n1,85.9% (inactive)
18,Cc1ccsc1/C=N/Nc1ccc(F)cc1F,95.7% (inactive)
19,CC(C)(C)c1nc2sc3c(c2c(=O)o1)CCCC3,93.7% (inactive)
20,Cc1ccc(CNC(=O)c2sc3nc4c(c(C(F)(F)F)c3c2N)CCC4)cc1,94.3% (inactive)
21,COc1ccc(C(=O)C2CCCN(C3CSCCSC3)C2)c(C)c1 (centres undefined),83.2% (inactive)
22,CN1C(=O)c2cccc3c(Br)ccc(c23)C1=O,97.7% (inactive)

row,Compound,viability
1,CN(Cc1ccc(Br)cc1)C(=O)CCN1C(=O)c2cccc([N+](=O)[O-])c2C1=O,86.3% (inactive)
2,O=C(Nc1ccc(Cl)cc1)N(C1=NCCC1)c1ccc(OC(F)F)cc1,82.3% (inactive)
3,O=C(c1ccco1)N1CCN(C(=O)C2CC(c3ccc(Cl)c(Cl)c3)=NO2)CC1 (centres undefined),84.7% (inactive)
4,O=c1cc2[nH]c3ccccc3c(=O)n2nc1-c1ccccc1,98.3% (inactive)
5,c1ccc(-c2nc(N3CCCC3)nc3ccccc23)cc1,92.6% (inactive)
6,CCOC(=O)N/N=C(/C)c1ccc([N+](=O)[O-])o1,84.4% (inactive)
7,CN1/C(=C\C(=O)COC(=O)c2ccc([N+](=O)[O-])o2)C(C)(C)c2ccccc21,98.5% (inactive)
8,CCOc1cc(C2NN=C(c3ccc(C)cc3)S2)ccc1O (centres undefined),82% (inactive)
9,N#C/C(=C1\CCCN1)c1nc(-c2ccccc2)cs1,82% (inactive)
10,O=C(Nc1ccc(-n2cccc2)cc1)C1CC1,92.5% (inactive)
11,Cc1ccc(NC(=O)C2C3/C=C\CCCCC32)cc1C (centres undefined),96.5% (inactive)
12,Cc1ccc(S(=O)(=O)NCc2ccc(C(=O)NCCCN3CCC(Cc4ccccc4)CC3)cc2)cc1,94.2% (inactive)
13,COc1cccc(-n2nnc3c(=O)n(CC(=O)N4CCC(Cc5ccccc5)CC4)cnc32)c1,80.7% (inactive)
14,CCCCCCSc1nsc(NC(=O)CC(C)C)n1,85% (inactive)
15,Cc1c(OCc2ccccc2)c(=O)ccn1Cc1ccc(Cl)cc1,87.7% (inactive)
16,CC(=O)N1C(Nc2ccc(Cl)cc2)CCN1c1ccccc1 (centres undefined),102% (inactive)
17,Nc1ccc2c(c1)oc1ccccc12,87.4% (inactive)
18,Cc1ccc(-n2[nH]c(C)c(C=Nc3ccc(S(=O)(=O)Nc4nccs4)cc3)c2=O)c(C)c1,88.1% (inactive)
19,Cc1ccccc1C(=O)Nc1ccc(N(C)C)c2ccccc12,95.2% (inactive)
20,N/C(=N\OC(=O)Nc1ccc(Cl)c(Cl)c1)c1ncc(C(F)(F)F)cc1Cl,92.2% (inactive)
21,CC(C)C(=O)N1CCC2(CC1)Oc1ccc(Cl)cc1C(=O)C21CC(c2ccccc2)=NO1 (centres undefined),83.4% (inactive)
